Data from PubChem BioAssay (NCI).
Compounds without any hit were thinned out: in the full panel of roughly 83,000, 20% have a hit.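 How to read the values: 0–100, growth inhibition (40 = 60% inhibited); 0, no net growth; -100 to 0, cell death (-40 = 40% of starting cells died; -100 = all dead).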 The source made the active and inactive calls. Rule for the calls: active = growth percent below 10; inactive = the rest.

What was measured:
Experiment in all cases: NCI-60 one-dose screen, 48 h (100 = growth as untreated, 0 = no growth, -100 = all killed)
Details in all cases: 10 µM unless noted
SR leukemia = system: SR leukemia
RPMI-8226 leukemia = system: RPMI-8226 leukemia
OVCAR-8 ovarian = system: OVCAR-8 ovarian
OVCAR-5 ovarian = system: OVCAR-5 ovarian
OVCAR-4 ovarian = system: OVCAR-4 ovarian
SK-OV-3 ovarian = system: SK-OV-3 ovarian
IGROV1 ovarian = system: IGROV1 ovarian
OVCAR-3 ovarian = system: OVCAR-3 ovarian
HS 578T breast = system: HS 578T breast
NCI/ADR-RES ovarian = system: NCI/ADR-RES ovarian
T-47D breast = system: T-47D breast
BT-549 breast = system: BT-549 breast
MDA-MB-435 melanoma = system: MDA-MB-435 melanoma
SW-620 colon = system: SW-620 colon
MCF7 breast = system: MCF7 breast
HCT-116 colon = system: HCT-116 colon
HCC-2998 colon = system: HCC-2998 colon
KM12 colon = system: KM12 colon

Measured: growth

NC(CSC(c1ccccc1)(c1ccccc1)c1ccc2c(c1)OCO2)C(=O)O (stereo unspecified)
active: SR leukemia 5.57% | RPMI-8226 leukemia -7.99% | OVCAR-3 ovarian 3.46% | MDA-MB-435 melanoma -58% | HCT-116 colon 7.34% | HCC-2998 colon 9.26%
inactive: OVCAR-8 ovarian 19.4% | OVCAR-5 ovarian 41% | OVCAR-4 ovarian 70.7% | SK-OV-3 ovarian 15.2% | IGROV1 ovarian 42.2% | HS 578T breast 15.7% | NCI/ADR-RES ovarian 53.9% | T-47D breast 30.2% | BT-549 breast 22.7% | SW-620 colon 12.9% | MCF7 breast 10.3% | KM12 colon 13.1%

COc1ccc(/C=C/C(=O)c2cc3c(N)c(C(=O)Nc4ccc(OC)cc4)sc3nc2C)cc1
inactive: SR leukemia 11.8% | RPMI-8226 leukemia 37.7% | OVCAR-5 ovarian 42.9% | OVCAR-4 ovarian 53.5% | SK-OV-3 ovarian 16.1% | IGROV1 ovarian 33% | T-47D breast 57.2% | BT-549 breast 24.6% | SW-620 colon 19.2% | MCF7 breast 14.3% | HCT-116 colon 16.6% | KM12 colon 13.1%
active: OVCAR-8 ovarian 7.03% | OVCAR-3 ovarian 2.94% | HS 578T breast 8.09% | NCI/ADR-RES ovarian 6.34% | MDA-MB-435 melanoma -23%

COc1cc(C2Cc3ncccc3-c3[nH]c(=O)c4cccnc4c32)cc(OC)c1OC (stereo unspecified)
active: OVCAR-3 ovarian -11.3% | MDA-MB-435 melanoma -50.3%
inactive: SR leukemia 11.8% | RPMI-8226 leukemia 37.6% | OVCAR-8 ovarian 17.3% | OVCAR-5 ovarian 52.2% | OVCAR-4 ovarian 58% | SK-OV-3 ovarian 15.3% | IGROV1 ovarian 48.6% | HS 578T breast 41.9% | NCI/ADR-RES ovarian 31.1% | T-47D breast 45.6% | BT-549 breast 40.6% | SW-620 colon 26.7% | MCF7 breast 16% | HCT-116 colon 13.8% | KM12 colon 23%

CCOC(=O)c1c(C)nn(CC(O)c2ccccc2)c1NC(=O)Nc1cccc(F)c1 (stereo unspecified)
inactive: SR leukemia 93% | RPMI-8226 leukemia 80.8% | OVCAR-8 ovarian 93.1% | OVCAR-5 ovarian 84.8% | OVCAR-4 ovarian 83.6% | SK-OV-3 ovarian 85.2% | IGROV1 ovarian 90% | OVCAR-3 ovarian 95.6% | HS 578T breast 71.4% | NCI/ADR-RES ovarian 90.9% | T-47D breast 81.8% | BT-549 breast 96.4% | MDA-MB-435 melanoma 86.8% | SW-620 colon 82.7% | MCF7 breast 81.4% | HCT-116 colon 84% | KM12 colon 82.9%

CN1CCN(Cc2ccc(NC(=O)c3cncc(C#Cc4cncc5ncccc45)c3)cc2C(F)(F)F)CC1
active: SR leukemia -37.7% | RPMI-8226 leukemia 9.58% | SK-OV-3 ovarian -3.03% | IGROV1 ovarian 1.13% | HS 578T breast -5.88% | SW-620 colon -26.7% | HCT-116 colon -58.3%
inactive: OVCAR-8 ovarian 28.1% | OVCAR-5 ovarian 25.2% | OVCAR-4 ovarian 17.3% | OVCAR-3 ovarian 36.3% | NCI/ADR-RES ovarian 30.9% | T-47D breast 60.9% | BT-549 breast 38.6% | MDA-MB-435 melanoma 10.6% | MCF7 breast 13.7% | HCC-2998 colon 13.9% | KM12 colon 10.7%

O=C(Nc1nc(C(=O)N2CCN(C(c3ccccc3)c3ccccc3)CC2)cs1)c1ccc(NC2CCCCC2)c([N+](=O)[O-])c1
inactive: SR leukemia 90.2% | RPMI-8226 leukemia 64.2% | OVCAR-8 ovarian 80.4% | OVCAR-5 ovarian 89.2% | OVCAR-4 ovarian 68.9% | SK-OV-3 ovarian 89.8% | IGROV1 ovarian 79.6% | OVCAR-3 ovarian 92.2% | HS 578T breast 90.2% | NCI/ADR-RES ovarian 77% | T-47D breast 60% | BT-549 breast 82.5% | MDA-MB-435 melanoma 91% | SW-620 colon 91.4% | MCF7 breast 81.3% | HCT-116 colon 82.6% | KM12 colon 91.4%

C#CCOc1cccc(-c2ncc3cc(NC(=O)CCl)ccc3n2)c1
active: SR leukemia -28.2% | RPMI-8226 leukemia -24.9% | OVCAR-8 ovarian 6.25% | OVCAR-5 ovarian -58.8% | OVCAR-4 ovarian -28.2% | IGROV1 ovarian -52.7% | OVCAR-3 ovarian -51.2% | NCI/ADR-RES ovarian 7.12% | T-47D breast -26.7% | BT-549 breast -49.3% | MDA-MB-435 melanoma 2.74% | SW-620 colon -58.3% | MCF7 breast -21.6% | HCT-116 colon -26.9%
inactive: SK-OV-3 ovarian 76.8% | HS 578T breast 31.7% | KM12 colon 14.2%

O=C(Cn1nnc2ccccc21)N/N=C/c1ccccc1F
inactive: SR leukemia 96.8% | RPMI-8226 leukemia 101% | OVCAR-8 ovarian 95.2% | OVCAR-5 ovarian 108% | OVCAR-4 ovarian 110% | SK-OV-3 ovarian 98.2% | IGROV1 ovarian 109% | OVCAR-3 ovarian 108% | HS 578T breast 81.2% | NCI/ADR-RES ovarian 109% | T-47D breast 92% | BT-549 breast 101% | MDA-MB-435 melanoma 102% | SW-620 colon 96.7% | MCF7 breast 89.9% | HCT-116 colon 101% | KM12 colon 91.9%

COC1=CC(c2ccc[nH]2)=N/C1=C\c1[nH]c(C)c(CC(=O)OCc2ccccc2)c1C
inactive: OVCAR-4 ovarian 10.5% | SK-OV-3 ovarian 11%
active: SR leukemia -25.5% | RPMI-8226 leukemia -41.1% | OVCAR-8 ovarian 9.46% | OVCAR-5 ovarian 9.74% | IGROV1 ovarian -3.67% | OVCAR-3 ovarian -49.5% | HS 578T breast -6.47% | NCI/ADR-RES ovarian 1.3% | T-47D breast -28.6% | BT-549 breast -1.22% | MDA-MB-435 melanoma -21.3% | SW-620 colon -6.46% | MCF7 breast 4.14% | HCT-116 colon -35% | KM12 colon -9.28%

O=C(N/N=C/c1ccc(O)cc1O)c1ccc(Nc2ccnc(C(F)(F)F)c2)cc1
active: T-47D breast 4.87%
inactive: SR leukemia 91.8% | RPMI-8226 leukemia 59.2% | OVCAR-8 ovarian 48.2% | OVCAR-5 ovarian 53.2% | OVCAR-4 ovarian 38.6% | SK-OV-3 ovarian 38.9% | IGROV1 ovarian 77.1% | OVCAR-3 ovarian 61.6% | HS 578T breast 86.4% | NCI/ADR-RES ovarian 64.2% | BT-549 breast 41.5% | MDA-MB-435 melanoma 44.7% | SW-620 colon 49.3% | MCF7 breast 25.5% | HCT-116 colon 27.5% | KM12 colon 57.2%

Cc1cc(N2CCCCC2)nc(N2CCN(CC(=O)Nc3ccc4c(ccn4Cc4ccccc4)c3)CC2)n1
inactive: SR leukemia 64% | RPMI-8226 leukemia 53.4% | OVCAR-8 ovarian 36.6% | OVCAR-5 ovarian 88.7% | OVCAR-4 ovarian 54.2% | SK-OV-3 ovarian 62.3% | IGROV1 ovarian 64.5% | OVCAR-3 ovarian 68.7% | HS 578T breast 66.7% | NCI/ADR-RES ovarian 47.9% | T-47D breast 32.8% | BT-549 breast 82.7% | MDA-MB-435 melanoma 77.8% | SW-620 colon 73.6% | MCF7 breast 44.4% | HCC-2998 colon 93.3% | KM12 colon 49.1%

COc1cc(C(=O)c2c(-c3ccccc3)oc3c(OC)cccc23)cc(OC)c1O
active: OVCAR-3 ovarian 0.78% | HS 578T breast 4.85% | HCC-2998 colon -3.66%
inactive: SR leukemia 11.1% | RPMI-8226 leukemia 23.9% | OVCAR-8 ovarian 20.4% | OVCAR-5 ovarian 45.7% | OVCAR-4 ovarian 42.1% | SK-OV-3 ovarian 45.1% | IGROV1 ovarian 18.8% | NCI/ADR-RES ovarian 10.5% | T-47D breast 44% | BT-549 breast 11.7% | SW-620 colon 22.7% | MCF7 breast 14.1% | HCT-116 colon 10.2% | KM12 colon 16.6%

Cc1ccc(Nc2nc(-c3ccc(F)cc3)c(C#N)c(=O)n2C)cc1
inactive: SR leukemia 62.3% | RPMI-8226 leukemia 89.4% | OVCAR-8 ovarian 67.3% | OVCAR-5 ovarian 63.4% | OVCAR-4 ovarian 51% | SK-OV-3 ovarian 60.1% | IGROV1 ovarian 67.5% | OVCAR-3 ovarian 61.5% | HS 578T breast 44.8% | NCI/ADR-RES ovarian 76.2% | T-47D breast 35.5% | BT-549 breast 52.8% | SW-620 colon 68.9% | MCF7 breast 56.1% | HCT-116 colon 53.4% | HCC-2998 colon 86.2% | KM12 colon 87.7%

O=C(O)CCCn1c(SCc2c(Cl)cccc2Cl)nc2ccsc2c1=O
inactive: RPMI-8226 leukemia 19.2% | OVCAR-8 ovarian 28.8% | OVCAR-5 ovarian 50.7% | OVCAR-4 ovarian 70.7% | SK-OV-3 ovarian 34.3% | IGROV1 ovarian 44.9% | HS 578T breast 11.9% | T-47D breast 35.5% | BT-549 breast 34.2% | SW-620 colon 15.1% | MCF7 breast 20.6% | HCC-2998 colon 29.6% | KM12 colon 18.3%
active: SR leukemia 9.9% | OVCAR-3 ovarian -20.4% | NCI/ADR-RES ovarian 4.6% | MDA-MB-435 melanoma -58.4%

CS(=O)(=O)Nc1cc(-c2ccc3ncnc(Nc4ccc5c(cnn5Cc5cccnc5)c4)c3c2)cnc1Cl
active: IGROV1 ovarian 3.96% | HS 578T breast -2.21% | T-47D breast 0.364%
inactive: SR leukemia 21.5% | RPMI-8226 leukemia 54.7% | OVCAR-8 ovarian 75.6% | OVCAR-5 ovarian 49% | OVCAR-4 ovarian 74.6% | SK-OV-3 ovarian 58.4% | OVCAR-3 ovarian 19.2% | NCI/ADR-RES ovarian 93.2% | BT-549 breast 17.1% | SW-620 colon 66.8% | MCF7 breast 15.2% | HCT-116 colon 69.8%

CCOc1ccc(/C=N\N=C\c2ccc(OCC)cc2)cc1
inactive: SR leukemia 64.3% | RPMI-8226 leukemia 107% | OVCAR-8 ovarian 74.5% | OVCAR-5 ovarian 76.9% | OVCAR-4 ovarian 94.1% | SK-OV-3 ovarian 101% | IGROV1 ovarian 78.5% | OVCAR-3 ovarian 114% | HS 578T breast 106% | NCI/ADR-RES ovarian 78.1% | T-47D breast 94.7% | BT-549 breast 87.7% | MDA-MB-435 melanoma 109% | SW-620 colon 52.8% | MCF7 breast 67.5% | HCC-2998 colon 98% | KM12 colon 98.1%

CC(CN)[C@@H]1CC[C@]2(CO)CC[C@]3(C)[C@H](CC[C@@H]4[C@@]5(C)CCC(N)C(C)(C)[C@@H]5CC[C@]43C)[C@@H]12 (stereo partly specified)
active: SR leukemia -46.4% | RPMI-8226 leukemia -38.2% | OVCAR-8 ovarian -78.4% | OVCAR-5 ovarian -51.4% | OVCAR-4 ovarian -38.9% | OVCAR-3 ovarian -84.2% | HS 578T breast 4.39% | T-47D breast 6% | SW-620 colon -75.7% | MCF7 breast -71.2% | HCT-116 colon -81.2% | HCC-2998 colon -77.5% | KM12 colon -73.5%
inactive: SK-OV-3 ovarian 103% | IGROV1 ovarian 62.2% | NCI/ADR-RES ovarian 53.6% | BT-549 breast 44.9%

CN(CCC#N)c1ccc(/C=C2\NC(=O)NC2=O)cc1
inactive: SR leukemia 102% | RPMI-8226 leukemia 110% | OVCAR-8 ovarian 111% | OVCAR-5 ovarian 98.7% | OVCAR-4 ovarian 102% | SK-OV-3 ovarian 105% | IGROV1 ovarian 105% | OVCAR-3 ovarian 121% | HS 578T breast 88.8% | NCI/ADR-RES ovarian 93.2% | T-47D breast 112% | BT-549 breast 51.4% | MDA-MB-435 melanoma 93.1% | SW-620 colon 99.8% | MCF7 breast 102% | HCC-2998 colon 96.7% | KM12 colon 101%
